Reference: the supplement of paper PMC9694430

Columns and labels:
Experiment in all cases: thermal shift delta Tm vs DMSO control; higher = stronger stabilization (binding)
Details in all cases: 12.5 µM; protein concentration 2 µM
LOC_OS01G57100-cb003 = test system: LOC_OS01G57100-cb003
Summary of the method: (§1)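 Heating from 25°C to 95°C at 0.05°C/s, fluorescence was recorded for 19.5 μl wells of 2 μM E. coli-expressed, purified rice kinase domain in 100 mM potassium phosphate pH 7.5, 150 mM NaCl, 10% glycerol and 5 × SYPRO Orange with compound in DMSO. Boltzmann fits gave melting temperatures for this differential scanning fluorimetry assay. The shift reported is the mean of three replicates against the DMSO-only protein.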

LOC_OS01G60330-cb001 = test system: LOC_OS01G60330-cb001
Summary of the method: as §1

LOC_OS01G60700-cb002 = test system: LOC_OS01G60700-cb002
Summary of the method: as §1

LOC_OS01G63280-cb003 = test system: LOC_OS01G63280-cb003
Summary of the method: as §1

LOC_OS01G67340-cb003 = test system: LOC_OS01G67340-cb003
Summary of the method: as §1

LOC_OS01G70970-cb002 = test system: LOC_OS01G70970-cb002
Summary of the method: as §1

LOC_OS02G07810-cb001 = test system: LOC_OS02G07810-cb001
Summary of the method: as §1

LOC_OS02G08530-cb003 = test system: LOC_OS02G08530-cb003
Summary of the method: as §1

LOC_OS02G14120-cb001 = test system: LOC_OS02G14120-cb001
Summary of the method: as §1

LOC_OS02G17970-cb001 = test system: LOC_OS02G17970-cb001
Summary of the method: as §1

LOC_OS02G45750-cb003 = test system: LOC_OS02G45750-cb003
Summary of the method: as §1

LOC_OS02G54510-cb004 = test system: LOC_OS02G54510-cb004
Summary of the method: as §1

LOC_OS03G04050-cb001 = test system: LOC_OS03G04050-cb001
Summary of the method: as §1

LOC_OS03G12390-cb001 = test system: LOC_OS03G12390-cb001
Summary of the method: as §1

LOC_OS03G27990-cb004 = test system: LOC_OS03G27990-cb004
Summary of the method: as §1

LOC_OS03G50450-cb001 = test system: LOC_OS03G50450-cb001
Summary of the method: as §1

LOC_OS03G50810-cb003 = test system: LOC_OS03G50810-cb003
Summary of the method: as §1

LOC_OS04G35114-cb001 = test system: LOC_OS04G35114-cb001
Summary of the method: as §1

LOC_OS04G38480-cb003 = test system: T1, LOC_OS04G38480-cb003
T1 sequence (whole entry): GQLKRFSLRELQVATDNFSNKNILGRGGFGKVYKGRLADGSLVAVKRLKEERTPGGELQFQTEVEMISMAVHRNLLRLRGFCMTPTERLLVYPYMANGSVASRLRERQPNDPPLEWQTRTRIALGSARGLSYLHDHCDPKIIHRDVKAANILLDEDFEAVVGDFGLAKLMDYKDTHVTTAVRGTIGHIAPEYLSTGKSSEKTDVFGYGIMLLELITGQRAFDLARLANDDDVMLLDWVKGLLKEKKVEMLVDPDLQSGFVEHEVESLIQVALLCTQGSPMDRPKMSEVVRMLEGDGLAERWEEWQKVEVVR
Summary of the method: as §1

LOC_OS04G41100-cb001 = test system: T2, LOC_OS04G41100-cb001
T2 sequence (whole entry): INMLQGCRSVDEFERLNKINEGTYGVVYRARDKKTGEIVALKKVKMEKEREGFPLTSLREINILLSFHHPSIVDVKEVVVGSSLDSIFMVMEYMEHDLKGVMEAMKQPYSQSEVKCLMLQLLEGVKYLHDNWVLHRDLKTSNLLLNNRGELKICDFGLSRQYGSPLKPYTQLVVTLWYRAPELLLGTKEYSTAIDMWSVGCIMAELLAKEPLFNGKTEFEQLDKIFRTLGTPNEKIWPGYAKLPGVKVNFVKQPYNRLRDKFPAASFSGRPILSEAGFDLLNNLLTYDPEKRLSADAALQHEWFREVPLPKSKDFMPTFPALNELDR
Summary of the method: as §1
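Further: purified Escherichia coli-expressed rice kinase domain construct.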

Row | SMILES | thermal shift delta Tm (LOC_OS01G57100-cb003) [°C] | thermal shift delta Tm (LOC_OS01G60330-cb001) [°C] | thermal shift delta Tm (LOC_OS01G60700-cb002) [°C] | thermal shift delta Tm (LOC_OS01G63280-cb003) [°C] | thermal shift delta Tm (LOC_OS01G67340-cb003) [°C] | thermal shift delta Tm (LOC_OS01G70970-cb002) [°C] | thermal shift delta Tm (LOC_OS02G07810-cb001) [°C] | thermal shift delta Tm (LOC_OS02G08530-cb003) [°C] | thermal shift delta Tm (LOC_OS02G14120-cb001) [°C] | thermal shift delta Tm (LOC_OS02G17970-cb001) [°C] | thermal shift delta Tm (LOC_OS02G45750-cb003) [°C] | thermal shift delta Tm (LOC_OS02G54510-cb004) [°C] | thermal shift delta Tm (LOC_OS03G04050-cb001) [°C] | thermal shift delta Tm (LOC_OS03G12390-cb001) [°C] | thermal shift delta Tm (LOC_OS03G27990-cb004) [°C] | thermal shift delta Tm (LOC_OS03G50450-cb001) [°C] | thermal shift delta Tm (LOC_OS03G50810-cb003) [°C] | thermal shift delta Tm (LOC_OS04G35114-cb001) [°C] | thermal shift delta Tm (LOC_OS04G38480-cb003) [°C] | thermal shift delta Tm (LOC_OS04G41100-cb001) [°C]
1 | CC(C)Nc1cc(-c2c[nH]c(C(=O)N[C@H](CO)c3cccc(Cl)c3)c2)c(Cl)cn1 | 2.03 | 1.73 | 1.28 | 0.91 | 1.23 | 0.59 | 1.19 | 1.18 | 1.13 | 1.49 | 0.06 | 0.08 | 0.57 | 1.86 | 0.44 | 0.2 | 0.3 | 1.54 | 1.63 | 1.97
2 | Nc1cccc(S(=O)(=O)N2CCCN(S(=O)(=O)c3ccc4c(c3)OCCO4)CC2)c1 | 0.46 | 0.53 | 0.59 | -0.02 | 0.27 | 0.17 | 0.54 | 0.32 | 0.21 | 0.7 | 0.54 | 0.12 | 0.38 | 0.13 | 0.13 | 0.24 | 0.28 | 0.8 | 1.86 | 0.33
3 | Cc1ncc(CO)c(CO)c1O [Pyridoxine] | -0.85 | -0.2 | -0.29 | -0.26 | 0.08 | 0.33 | -0.63 | 0.26 | 0.41 | 0.66 | 0.81 | -0.02 | 0.53 | -0.09 | 0.25 | 0.62 | 0.03 | -0.36 | 0.12 | 0.24
4 | Cc1ccc2nc(NCCN)c3ncc(C)n3c2c1 | 0.95 | 0.28 | 0.64 | 0.27 | 0.55 | 0.33 | 0.4 | 0.92 | 0.86 | 0.51 | 1.07 | 0.24 | 0.59 | -0.09 | 0.55 | 0.62 | 0.58 | 0.91 | 0.69 | 1.54
5 | CO[C@H]1C[C@@H]2CC[C@@H](C)[C@@](O)(O2)C(=O)C(=O)N2CCCC[C@H]2C(=O)O[C@H]([C@H](C)C[C@@H]2CC[C@@H](OP(C)(C)=O)[C@H](OC)C2)CC(=O)[C@H](C)/C=C(\C)[C@@H](O)[C@@H](OC)C(=O)[C@H](C)C[C@H](C)/C=C/C=C/C=C/1C [Ridaforolimus (Deforolimus, MK-8669)] | 0.89 | 1.16 | 0.84 | 0.17 | -0.64 | 0.14 | 0.4 | 0.57 | 0.4 | 0.27 | 0.46 | -0.33 | 0.25 | 0.04 | 0.01 | -0.11 | -0.15 | 0.34 | 0.98 | 0.85
6 | Cn1nccc1Nc1nccc(-c2ccn([C@H](CO)c3ccc(Cl)c(F)c3)c(=O)c2)n1 | 1.99 | -0.22 | 0.52 | 0 | 0.09 | 0.22 | -0.02 | 0.98 | 0.71 | -0.12 | 0.71 | 0.28 | 0.29 | 2.16 | 0.03 | 0.11 | -0.12 | 0.45 | 0.14 | 2.7
7 | C=CC(=O)Nc1cc(Nc2nccc(-c3cn(C)c4ccccc34)n2)c(OC)cc1N(C)CCN(C)C [Osimertinib (AZD9291)] | -0.15 | 1.07 | 1.16 | 0.43 | 0.42 | 0.32 | 0.03 | 3.79 | 3.74 | -0.32 | 1.63 | 0.52 | 0.78 | 4.71 | 0.93 | 0.74 | 2.65 | 6.25 | 2.86 | 0.51
8 | O=C1NC(=O)[C@@H](c2cn3c4c(cccc24)CCC3)[C@@H]1c1c[nH]c2ccccc12 [Tivantinib (ARQ 197)] | 1.7 | 0.74 | 0.02 | 0.24 | 0.37 | 0.39 | 0.91 | 0.76 | 0.16 | 0.24 | 0.51 | 0.03 | 0.44 | -0.01 | 0.43 | 0.17 | 0.07 | 0.51 | 0.13 | 0.36
9 | CNS(=O)(=O)C[C@H]1CC[C@H](N(C)c2[nH]cnc3nccc2-3)CC1 [Oclacitinib] | 1.69 | 4.38 | 1.12 | 2.6 | 2.18 | 1.16 | 0.11 | 2.49 | 4.19 | 1.21 | 3.43 | 0.36 | 0.63 | 1.78 | 1.09 | 1.35 | 1.01 | 1.87 | 0.99 | 0.23
10 | O=C1NC(=O)/C(=C/c2ccc3nccc(-c4ccncc4)c3c2)S1 | 0.39 | 0.51 | 0.74 | -0.17 | 0.62 | 0.07 | 0.58 | 0.62 | 3.14 | 0.7 | 1.29 | 0.51 | 0.38 | 2.47 | 0.28 | 0.79 | 0.4 | 7.2 | 1.96 | 0.48
11 | NCC(=O)Nc1ccc(-n2nc(C(F)(F)F)cc2-c2ccc3c(ccc4ccccc43)c2)cc1 | 0.88 | 4.36 | 0.02 | 3.67 | -0.53 | 0.2 | 0.25 | 0.42 | 1.29 | -0.34 | -0.16 | -0.91 | 0.64 | 0.8 | -0.15 | 0.36 | 0.37 | -0.57 | 1.25 | 0.65
